# The supplement of paper PMC10338343
# ± gives the standard deviation.
# Tested on: MILI (PIWIL2) piRISC loaded with L1MC piRNA (26 nt)
# Assay: pre-steady-state target cleavage rate (min^-1); guide: L1MC piRNA 5'p-UAACUAAAUACUAUGCAAGCUGUAGG; MIWI and MILI are mouse PIWI proteins and EfPiwi is from a freshwater sponge; tags in brackets are library labels; higher = faster piRNA-guided slicing of the target
# Conditions: auxiliary factor: 500 nM mouse GTSF1
# Outline: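 A transcribed, DNA-blocked target RNA library […] was incubated at 33 °C for 0–8 or 0–960 min with 1 nM active affinity-purified piRISC carrying one synthetic guide, in HEPES–potassium acetate buffer with or without 500 nM GTSF1 partner protein. Uncleaved targets were then sequenced and normalised to depth and to weakly complementary targets. Data from three trials were pooled, with k3 capped at 0.0001 min^-1, and a burst-and-steady-state fit yielded the pre-steady-state cleavage rate.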
# 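Further: 1 nM active piRISC with 0.1 nM target library at 33 °C single turnover.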
row,Sequence,pre-steady-state target cleavage rate
1,UCCUGGAUCAGCUUCGAUAGUAUUUACAAA,0.00974 ± 0.005
2,UCCUGGAUGUGCUUCGUUAGUAUUUAGAAA,< 0.0001
3,UCCUGGUACACCUUGCAUAGUAUUUUCAAA,0.0291 ± 0.016
4,UCCUGGAUGAGCUUGCAUAGUAUUUUCAAA,0.00959 ± 0.0061
5,UCCUGGAUCAGCUUGCAAUGUAUUUACAAA,0.0196 ± 0.0061
6,UCCUGGAACAGCUUGCAUUGUAUUUACUUA,0.163 ± 0.028
7,UCCUGGAUCAGCUUGCAUAGUAUAAUGUAA,0.0214 ± 0.0079
8,UCCUGGAUGUCGUUGCAUAGUAAUAAGUUA,0.0113 ± 0.004
9,UCCUGCUUGUGCUUGCAUAGUAUUUUCAAA,0.00521 ± 0.0042
10,UCCUCCUACAGCUUCCAUAGUAUUUUGUUA,0.0182 ± 0.0077
11,UCCUGGAUGUGCUUGCAUAGUAUUUAGAUUA,0.0647 ± 0.016
12,UCCUGGAUGAGCUUGCAUAGUAUUUUCAUA,0.0108 ± 0.0059
13,UCCUGGAUGUCGUAGCAUAGUAAUUAGUUA,0.0159 ± 0.0054
14,UCCUGGAUGUGCUUGCAAAGUAUUUUGUUA,0.0179 ± 0.0057
15,UCCUGGAUGAGGUUGCAUACUAUUUAGUUA,0.0167 ± 0.006
16,UCCUGGAACAGCUUGCAUAGUUUUAAGUUA,0.0465 ± 0.009

row,Sequence,pre-steady-state target cleavage rate
1,UCCUCCUACAGCUUGCAUAGUAAAUAGAAA,0.0692 ± 0.02
2,UCCUGGAUGAGCUUGCAAAGUAUUUACAAA,0.00757 ± 0.0048
3,UCCUGGAUGUCGAAGCAUAGUAUUUAGUA,0.0246 ± 0.008
4,UCCUGGAACAGGAAGCAUAGUAUUUAGAAA,0.049 ± 0.011
5,UCCUGGAUGAGCUUGCAUAGUAAAUAGUAA,0.0816 ± 0.026
6,UCCUGGAUGAGCUAGCAUAGUAUUUACUUA,0.169 ± 0.042
7,UCCUGCUACAGCAAGCAUAGUAUUUACAAA,0.191 ± 0.055
8,UCCUGGAACAGCUUGCAUAGCUAUUUAGUUA,0.00904 ± 0.0044
9,UCCUGGUACAGCUUGCAUAGUAUGUAGUUA,0.03 ± 0.011
10,UCCUGGAUGUCGAUCAUAGUAUUUAGUUA,0.017 ± 0.006
11,UCCUGGUACAGCUUGCUAUGUAUUUAGUAA,0.00603 ± 0.0046
12,UCCUCCUACAGCUUGCAUAGUUAUUACAAA,0.0124 ± 0.0054
13,UCCUGGAUGUCCUUGCAUAGUAUUUUCUUA,0.0376 ± 0.011
14,UCCUGGAUGUCGUUGCUUAGUAAUUAGUUA,0.0131 ± 0.0058
15,UCCUGGAACAGCUUGCAUAGUAUUAUCUAA,0.0368 ± 0.012

# Same assay, conditions: auxiliary factor: none (no GTSF1)
row,Sequence,pre-steady-state target cleavage rate
1,UCCUGGAUGUCGUUGCAUAGUUAUUAGUUA,0.00364 ± 0.0031
2,UCCUGGAUGUCGAACCAUUCUAUUUAGUUA,< 0.0001
3,UCCUGGAUGUCGAACGAUAGUAUAAUGUUA,< 0.0001
4,UCCUGGAUGUCGAACGUUAGAUUUUAGUUA,< 0.0001
5,UCCUGGAUGUCGAAGCAUGUAUUUAGUUA,< 0.0001
6,UCCUGGAUGUCGAUCCAUAGAAUUUAGUUA,< 0.0001
7,UCCUGGAUGUCGAACGUAUGAUAUUAGUUA,< 0.0001
8,UCCUGGAUGUCGAACAAUAGUAUUUAGUUA,< 0.0001
9,UCCUGGAUGUCGUUGCAAAGUUUUUAGUUA,0.00384 ± 0.0022
